# Bioassay records deposited in PubChem by several laboratories.
# Hits are enriched below; roughly 0.5% of the tested compounds scored in any of these assays.
# AddAB inh: less growth of phage-infected E. coli with AddAB; E. coli expressing H. pylori AddAB, absorbance growth; 0.29% of 330,000 active; inhibition, % at 11.9 µM; AID 435030; in the data active = inhibition above about 12%;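 note: 0% = vehicle wells of infected cells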
# E coli growth-1: E. coli growth inhibition; OD600 absorbance (concentration not given with the values); Escherichia coli growth, OD600, 23 h; active compounds read low; 0.21% of 330,000 active;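 active = OD600 absorbance below the run mean of sample wells minus 3.6 SD, in any replicate, cut at about 0.56 in these data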
# E coli growth-2: bacterial growth inhibition, counter-screen for AddAB inhibitors. E. coli V3065 growth, OD600 absorbance, 18 h. AID 449728. 0.27% of 330,000 active. inhibition, % at 11.9 µM;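 active = inhibition above the campaign's mean inhibition across all tested compounds plus 3 SD, cut at about 9.9% in these data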;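 note: uninfected addAB+ strain grown without phage in ampicillin broth; 0% = DMSO wells and 100% = ciprofloxacin 0.95 µg/ml wells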
# Tat transport: inhibitors of E. coli Tat protein transport | E. coli MC4100 TorA-mCherry Tat export, fluorescence | inhibition, % at 10 µM | 0.036% of 340,000 active;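 active = mean replicate inhibition at least 50% and at least half of replicates individually reaching 50%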;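 note: exported cargo escapes ClpAP degradation while cytoplasmic cargo is degraded and loses fluorescence; 0% = median of neutral control wells and 100% = median of NaSCN control wells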
# phage Ecoli inh: E. coli growth loss with phage present; growth absorbance; inhibition, % at 11.9 µM; 0.26% of 360,000 active; in the data active = inhibition above about 11%
# AddAB conf: confirmation screen: growth loss of phage-infected E. coli expressing H. pylori AddAB; shares compounds with AddAB inh; AID 488942; inhibition, % at 11.9 µM; 64% of 880 active; E. coli V3065 expressing H. pylori AddAB, T4 phage, OD; T4 phage with gene 2 nonsense mutations;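 active = mean inhibition above a set limit taken from the earlier primary screen, cut at about 13% in these data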;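 note: higher means less bacterial growth since AddAB block lets phage replicate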
# RecBCD counter: counter-screen: growth loss of RecBCD+ E. coli with mutant T4 phage; shares compounds with AddAB inh; E. coli V66 + mutant T4 phage, OD growth; inhibition, % at 11.9 µM; 73% of 880 active; AID 488955;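 active = mean inhibition above the mean of solvent-only control wells plus 3 SD, cut at about 4% in these data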;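 note: optical density read after an 18 h incubation at 37 °C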
# bact viab count: reduces bacterial viability, AddAB inhibitor counter-screen | inhibition, % at 11.9 µM | shares compounds with AddAB inh | 35% of 880 active | absorbance (AddAB counterscreen); in the data active = inhibition above about 25%
# RecBCD conf: confirmation: growth loss of phage-infected RecBCD+ E. coli (RecBCD inhibitor screen) | shares compounds with phage Ecoli inh | E. coli V66 + T4 2- phage, growth OD | inhibition, % at 11.9 µM | 45% of 890 active;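 active = mean inhibition over triplicates exceeding the hit threshold derived in the original primary screen, cut at about 11% in these data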
# Ecoli viability: inhibits E. coli viability, flagging RecBCD hits as nonselective; absorbance (OD) growth; inhibition, % at 11.9 µM; shares compounds with phage Ecoli inh; 29% of 890 active; in the data active = inhibition above about 20%;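 note: E. coli strain V66 grown with compound alone and no phage infection; 0% = bacteria with DMSO vehicle only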
# AddAB phage OD: growth loss of phage-infected AddAB E. coli, RecBCD counter-screen | E. coli expressing H. pylori AddAB + T4 phage, OD growth; gene 2 mutant T4, recBCD-deleted host | 45% of 890 active | shares compounds with phage Ecoli inh | inhibition, % at 11.9 µM;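 active = mean inhibition above the solvent-only control wells' mean plus 3 SD, cut at about 22% in these data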;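 note: higher means less bacterial growth from phage killing when AddAB is blocked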
# Numbers without * were called inactive; nt = no result given.
SMILES,AddAB inh,E coli growth-1,E coli growth-2,Tat transport,phage Ecoli inh,AddAB conf,RecBCD counter,bact viab count,RecBCD conf,Ecoli viability,AddAB phage OD
COc1ccc(O)c(/C=N/NC(=O)c2ccc(CSc3nc(C)cc(C)n3)cc2)c1,16*,nt,11*,3,11*,6,8.0*,-2,1,1,6
CN(C)c1ccc(C=c2c3ccccc3n3c2c2c([n+]3C)CCCC2)cc1,nt,nt,nt,14,62*,nt,nt,nt,72*,97*,101*
O=C1C2CCC3C(=NOCC(O)COCc4ccco4)CC(O)C(O)C3C2C(=O)N1c1ccc(F)cc1F (stereo not given),nt,0.71,nt,nt,nt,nt,nt,nt,nt,nt,nt
CN(C)c1ccc(C=Nc2cc(-c3ccccc3)nn2-c2ccccc2)cc1,nt,0.71,nt,nt,nt,nt,nt,nt,nt,nt,nt
CN(C)C(=O)C[n+]1ccc(/C=N/O)cc1,5,nt,0,2,2,nt,nt,nt,nt,nt,nt
CCC(C)C1CNCCN1CCc1cccc(F)c1 (stereo not given),nt,0.7,nt,nt,nt,nt,nt,nt,nt,nt,nt
CC(C)CC(NC(=O)c1[nH]cnc1C(=O)Nc1ccc(Cl)cc1)C(=O)OC(C)(C)C (stereo not given),nt,0.68,nt,nt,nt,nt,nt,nt,nt,nt,nt
O=C(NNC(=O)c1ccccc1O)c1cc2ccccc2o1,20*,0.55,13*,3,11*,10,11*,8,8,10,4
CN1CCc2c(sc(NC(=O)c3ccc([N+](=O)[O-])o3)c2C(N)=O)C1,99*,nt,99*,56*,80*,102*,82*,102*,69*,89*,103*
Cc1[nH]nc(SCC(=O)Nc2ccc(C#N)cc2)c1[N+](=O)[O-],10,nt,7,-8,10,nt,nt,nt,nt,nt,nt
COc1cc(-c2nnc(SCc3cc(=O)oc4cc(O)c(O)cc34)o2)cc(OC)c1OC,18*,0.63,18*,-3,16*,18*,16*,18,7,8,8
CCn1cc(C(=O)NCc2ccc3c(c2)OCO3)c(=O)c2cc(F)c(N3CCN(C)CC3)cc21,99*,0.043*,98*,10,16*,102*,29*,101*,18*,20,102*
O=C(N/N=C\c1ccc(F)cc1)c1ccc(F)cc1,-1,nt,-3,1,5,nt,nt,nt,nt,nt,nt
COc1c(N2C[C@@H]3CCCN[C@@H]3C2)c(F)cc2c(=O)c(C(=O)O)cn(C3CC3)c12,100*,nt,102*,106*,98*,102*,102*,102*,103*,105*,104*
Cc1ccsc1C(=CCCN1CCCC(C(=O)O)C1)c1sccc1C (stereo not given),nt,0.62,nt,nt,nt,nt,nt,nt,nt,nt,nt
C=CCCC(Cc1ccc(F)cc1)C(=O)OCC(Cc1c[nH]c2ccccc12)NC(=O)C(CC=C)CC(=O)NCCO (stereo not given),nt,0.65,nt,nt,nt,nt,nt,nt,nt,nt,nt
CCC(C)N1CCC2(CC1)N=c1c(c3c4c5c(C)c(O)c3c(O)c1=NC(=O)C(C)=CC=C[C@H](C)[C@H](O)[C@@H](C)[C@@H](O)[C@@H](C)[C@H](OC(C)=O)[C@H](C)[C@@H](OC)C=CO[C@@](C)(O5)C4=O)N2 (stereo not given in full),97*,nt,98*,107*,105*,96*,97*,99*,96*,99*,102*
COC(=O)c1ccc2c(c1O)C(=O)c1ccccc1C2=O,0,0.69,-4,-2,0,nt,nt,nt,nt,nt,nt
CCCCN(CCCC)C(=O)c1cn(CC)c2cc(N3CCN(C)CC3)c(F)cc2c1=O,102*,0.049*,101*,71*,98*,104*,102*,103*,100*,101*,100*
Cc1onc(-c2ccccc2)c1C(=O)NC(=S)NNC(=O)c1ccccc1O,24*,0.62,25*,2,24*,25*,24*,25,14*,17,29*
CCCC(=O)NC(c1ccco1)c1cc(Cl)c2cccnc2c1O (stereo not given),16*,0.73,14*,-2,21*,22*,21*,17,11*,15,24*
CCn1cc(C(=O)O)c(=O)c2cc(F)c(N3CCN(C(=S)NC(=O)c4ccccc4Br)CC3)cc21,97*,0.067*,99*,11,94*,103*,22*,102*,101*,102*,102*
Cc1nc2ccc(C(=O)N/N=C/c3cc([N+](=O)[O-])ccc3O)cc2[nH]1,19*,nt,17*,-2,17*,8,14*,12,4,9,12
CN1CCN(c2c(F)cc3c(=O)c(C(=O)O)cn4c3c2SCC4)CC1,98*,0.047*,98*,43,98*,102*,101*,103*,102*,104*,103*
O=C(Cn1cnc([N+](=O)[O-])n1)NN=Cc1ccc2ccccc2c1,nt,0.74,nt,nt,nt,nt,nt,nt,nt,nt,nt
SMILES,AddAB inh,E coli growth-1,E coli growth-2,Tat transport,phage Ecoli inh,AddAB conf,RecBCD counter,bact viab count,RecBCD conf,Ecoli viability,AddAB phage OD
Cc1noc(C)c1S(=O)(=O)Nc1ccc2c(c1)CC(=O)N(C(C)CO)CC(C)C(CN(C)S(=O)(=O)c1ccc(F)cc1)O2 (stereo not given),nt,0.64,nt,nt,nt,nt,nt,nt,nt,nt,nt
O=C1c2ccccc2NC(c2ccc(-c3ccc(Br)cc3)o2)N1O (stereo not given),24*,0.62,24*,-26,23*,19*,18*,17,14*,14,15
CCn1cc(C(=O)NCc2ccc3c(c2)OCO3)c(=O)c2cc(F)c(N3CCN(C(=O)c4ccco4)CC3)cc21,97*,0.052*,91*,30,10,99*,10*,98*,nt,nt,nt
CC[C@H]1OC(=O)[C@H](C)[C@@H](O[C@H]2C[C@@](C)(OC)[C@@H](O)[C@H](C)O2)[C@H](C)[C@@H](O[C@@H]2O[C@H](C)C[C@H](N(C)C)[C@H]2O)[C@](C)(O)C[C@@H](C)C(=O)[C@H](C)[C@@H](O)[C@]1(C)O,22*,nt,20*,39,27*,45*,17*,18,19*,20*,32*
CCCNC(=O)c1ccc2c(=O)c(O)c(-c3cccc(Br)c3)[nH]c2c1,15*,0.66,13*,13,20*,14*,13*,15,12*,13,16
CC(=O)NC(c1ccc2ccccc2c1)c1ccc2cccnc2c1O (stereo not given),30*,nt,27*,-7,24*,28*,22*,20,16*,20*,32*
O=C(Cn1cnc2ccccc21)Nc1ccc(SC(F)F)cc1,15*,0.55,13*,-29,17*,7,13*,10,6,9,11
O=C1OC(CN2CCOCC2)CN1N=Cc1ccc([N+](=O)[O-])o1 (stereo not given),98*,0.064*,99*,11,86*,100*,81*,100*,64*,83*,100*
